Source: the supplement of paper PMC10849652
The full data set covers some 8,800 targets. This sample favours those with a hit. About 0.5% of all pairs of compound and target were hits.

How the values were obtained:
Experiment in all cases: log2 fold change, soluble protein after heating vs DMSO (PISA); higher = thermal stabilisation; K562 lysate, 10 uM; active = over 0.2 and 3.5 SD of the protein, either way, in both replicates (recomputed)
[1] = compound: C#Cc1cccc(Nc2ncnc3cc(OCCOC)c(OCCOC)cc23)c1 [erlotinib]
Outline: (§1)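 Thermal stability, expressed as log-two fold change relative to solvent controls, is given from duplicates. Crude K562 extract in PBS pH 7.4 with 1 mM MgCl2, at 1 mg/mL protein, was treated with 10 μM compound for 30 min and heated in aliquots for 3 min across 48°C-58°C. After pooling, adjustment to 0.5% NP-40 at 4°C and centrifugation at 21,000xg for 90 min, supernatant protein was measured by TMTpro 16plex LC-MS/MS with channel sums equalised.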

[2] = compound: C/C(=N\NC(=O)C1=CC(=CC=C1)S(=O)(=O)N2CCOCC2)/C3=C(C=CC(=C3)Cl)O
Outline: as §1

[3] = compound: C1=CC(=CC=C1C2=NC3=C(N2)C=C(C=C3)C(=O)N)OC4=CC=C(C=C4)Cl
Outline: as §1

[4] = compound: C1=CC2=C(C=CC(=C2)/C=C\3/C(=O)NC(=NCC4=CC=CS4)S3)N=C1
Outline: as §1

[5] = compound: C1=CC2=NC=CN=C2C=C1/C=C/3\C(=O)NC(=O)S3
Outline: as §1

[6] = compound: C1=CC=C(C=C1)C2=NC(=C(N2)C3=CC=NC=C3)C4=CC(=C(C=C4)Cl)O
Outline: as §1

[7] = compound: C1=CC=C2C(=C1)C3=NNC4=CC=CC(=C43)C2=O
Outline: as §1

[8] = compound: C1CCN(C1)C(=O)NC2=CC=CC(=C2)NC3=NC=C(C(=N3)NCCC4=CN=CN4)Br
Outline: as §1

[9] = compound: C1CN(CCC1(CC2=CC=C(C=C2)Cl)N)C3=NC=NC4=C3C=CN4
Outline: as §1

[10] = compound: C1COCCN1CCN2C3=CC=CC=C3N=C2NC(=O)C4=CC(=CC=C4)[N+](=O)[O-] [IRAK-1-4 Inhibitor I]
Outline: as §1

[11] = compound: C=CC(=O)N1CCC[C@@H](n2nc(-c3ccc(Oc4ccccc4)cc3)c3c(N)ncnc32)C1 [ibrutinib]
Outline: as §1

[12] = compound: CC(=O)c1cnc2ccc(-c3cc(Cl)c(O)c(Cl)c3)nc2c1N[C@H]1CC[C@H](CN(C)C)CC1
Outline: as §1

[13] = compound: CC(C)(C)Cn1c(N)nc2ccc(-c3[nH]c(C(C)(C)C)nc3-c3ccc(F)cc3)nc21 [ralimetinib]
Outline: as §1

[14] = compound: CC(C)(O)CC(=O)NCCn1ccc2ncnc(Nc3ccc(Oc4cccc(C(F)(F)F)c4)c(Cl)c3)c21
Outline: as §1

[15] = compound: CC(C)C1=C2N=C(C=C(N2N=C1)NCC3=CC=CC=C3)NCCCCCCN
Outline: as §1

[16] = compound: CC1=C(C(CC(=O)N1)C2=CC=C(C=C2)C(F)(F)F)C(=O)NC3=C(C=C4C(=C3)C=NN4)F
Outline: as §1

[17] = compound: CC1=C(C2=C(C=C1)C(=O)C3=CC=CC=C3N2CCCN)C
Outline: as §1

[18] = compound: CC1=C(C=C(C=C1)NC(=O)C2=CC(=CC=C2)C(C)(C)C#N)NC3=CC4=C(C=C3)N=CN(C4=O)C
Outline: as §1

[19] = compound: CC1=C(C=C(C=C1)NC(=O)C2=CC(=CC=C2)N(C)C)NC(=O)C3=CC=C(C=C3)O
Outline: as §1

[20] = compound: CC1=CC=C(C=C1)SC2=C3C=C(SC3=CN=C2)C(=O)N
Outline: as §1

Measured: log2 fold change

XPO1 (UniProt O14980)
Chain of UniProt O14980 (O14980 whole entry, looked up): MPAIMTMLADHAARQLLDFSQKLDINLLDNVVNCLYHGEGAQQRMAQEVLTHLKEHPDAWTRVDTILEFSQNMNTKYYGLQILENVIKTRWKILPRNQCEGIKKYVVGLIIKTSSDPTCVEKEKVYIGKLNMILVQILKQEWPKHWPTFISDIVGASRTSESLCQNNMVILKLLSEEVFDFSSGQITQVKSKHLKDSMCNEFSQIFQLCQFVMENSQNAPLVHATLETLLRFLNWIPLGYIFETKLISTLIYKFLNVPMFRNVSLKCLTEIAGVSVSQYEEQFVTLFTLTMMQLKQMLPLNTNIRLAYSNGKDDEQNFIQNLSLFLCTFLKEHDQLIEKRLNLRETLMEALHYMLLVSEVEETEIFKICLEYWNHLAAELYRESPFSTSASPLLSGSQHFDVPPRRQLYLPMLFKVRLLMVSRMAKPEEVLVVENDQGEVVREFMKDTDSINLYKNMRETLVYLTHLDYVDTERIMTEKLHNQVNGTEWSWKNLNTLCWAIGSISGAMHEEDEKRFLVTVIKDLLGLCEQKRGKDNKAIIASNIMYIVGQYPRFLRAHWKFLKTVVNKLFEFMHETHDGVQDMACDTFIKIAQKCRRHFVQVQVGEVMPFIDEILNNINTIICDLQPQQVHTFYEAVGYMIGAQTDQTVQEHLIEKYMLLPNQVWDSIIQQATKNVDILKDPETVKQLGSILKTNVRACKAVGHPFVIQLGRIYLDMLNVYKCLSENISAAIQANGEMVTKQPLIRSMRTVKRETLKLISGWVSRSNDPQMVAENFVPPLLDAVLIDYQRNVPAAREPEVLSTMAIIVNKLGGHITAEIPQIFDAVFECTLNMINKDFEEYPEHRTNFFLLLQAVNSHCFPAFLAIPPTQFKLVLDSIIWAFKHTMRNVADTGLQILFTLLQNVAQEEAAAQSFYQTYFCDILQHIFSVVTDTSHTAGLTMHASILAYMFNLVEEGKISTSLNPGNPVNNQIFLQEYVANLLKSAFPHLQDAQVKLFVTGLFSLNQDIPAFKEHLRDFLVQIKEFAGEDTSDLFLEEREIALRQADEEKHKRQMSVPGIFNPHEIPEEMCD
inactive: [1] 0.021 | [2] 0.025 | [3] -0.015 | [4] 0.017 | [5] 0.026 | [6] -0.031 | [7] -0.045 | [8] -0.005 | [9] 0.033 | [10] 0.016 | [11] -0.01 | [12] 0.008 | [13] 0.029 | [14] -0.037 | [15] -0.01 | [16] -0.007 | [17] 0.035 | [18] -0.004 | [19] 0.02 | [20] 0.019

VPS16 (UniProt Q9H269)
Chain of UniProt Q9H269 (Q9H269 whole entry, looked up): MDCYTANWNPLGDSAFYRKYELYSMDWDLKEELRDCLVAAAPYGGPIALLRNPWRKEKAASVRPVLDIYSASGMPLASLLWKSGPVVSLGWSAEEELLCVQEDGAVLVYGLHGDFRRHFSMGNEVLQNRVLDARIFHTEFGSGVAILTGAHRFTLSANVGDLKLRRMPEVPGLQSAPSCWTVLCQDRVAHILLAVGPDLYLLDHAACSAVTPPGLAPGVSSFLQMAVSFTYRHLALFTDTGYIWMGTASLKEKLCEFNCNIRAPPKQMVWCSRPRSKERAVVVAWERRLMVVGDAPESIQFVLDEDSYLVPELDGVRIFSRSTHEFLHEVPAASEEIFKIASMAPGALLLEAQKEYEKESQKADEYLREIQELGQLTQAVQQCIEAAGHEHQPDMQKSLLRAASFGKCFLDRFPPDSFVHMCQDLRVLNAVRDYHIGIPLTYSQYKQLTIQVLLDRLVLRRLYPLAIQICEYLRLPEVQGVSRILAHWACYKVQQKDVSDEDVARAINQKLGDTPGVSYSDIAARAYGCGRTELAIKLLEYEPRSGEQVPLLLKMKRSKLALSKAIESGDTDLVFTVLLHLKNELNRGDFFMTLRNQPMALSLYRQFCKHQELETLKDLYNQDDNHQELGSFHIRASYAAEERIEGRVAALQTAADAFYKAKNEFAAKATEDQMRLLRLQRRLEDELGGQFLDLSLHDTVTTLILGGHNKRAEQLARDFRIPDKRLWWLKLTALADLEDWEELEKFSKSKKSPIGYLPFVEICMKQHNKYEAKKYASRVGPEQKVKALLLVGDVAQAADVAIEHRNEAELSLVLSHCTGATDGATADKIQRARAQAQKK
inactive: [1] 0.059 | [2] 0.026 | [3] 0.048 | [4] 0.024 | [5] -0.03 | [6] 0.048 | [7] -0.075 | [8] 0.03 | [9] 0.023 | [10] 0.025 | [11] 0.009 | [12] 0.017 | [13] -0.012 | [14] -0.038 | [15] -0.014 | [16] -0.015 | [17] -0.029 | [18] 0.019 | [19] 0.031 | [20] 0

VPS18 (UniProt Q9P253)
inactive: [1] 0.018 | [2] 0.056 | [3] -0.032 | [4] -0.021 | [5] -0.016 | [6] 0.051 | [7] -0.076 | [8] -0.017 | [9] 0.053 | [10] -0.034 | [11] -0.007 | [12] -0.026 | [13] 0.038 | [14] -0.065 | [15] -0.022 | [16] 0.004 | [17] -0.046 | [18] -0.004 | [19] -0.041 | [20] 0.009

UTP18 (UniProt Q9Y5J1)
inactive: [1] 0.055 | [2] 0.072 | [3] 0.051 | [4] -0.056 | [5] 0.129 | [6] 0.038 | [7] -0.068 | [8] -0.122 | [9] 0.107 | [10] -0.031 | [11] 0.125 | [12] -0.031 | [13] 0.002 | [14] -0.017 | [15] 0.033 | [16] 0.057 | [17] -0.085 | [18] -0.017 | [19] 0.028 | [20] 0.023

VASP (UniProt P50552)
Chain of UniProt P50552 (P50552 whole entry, looked up): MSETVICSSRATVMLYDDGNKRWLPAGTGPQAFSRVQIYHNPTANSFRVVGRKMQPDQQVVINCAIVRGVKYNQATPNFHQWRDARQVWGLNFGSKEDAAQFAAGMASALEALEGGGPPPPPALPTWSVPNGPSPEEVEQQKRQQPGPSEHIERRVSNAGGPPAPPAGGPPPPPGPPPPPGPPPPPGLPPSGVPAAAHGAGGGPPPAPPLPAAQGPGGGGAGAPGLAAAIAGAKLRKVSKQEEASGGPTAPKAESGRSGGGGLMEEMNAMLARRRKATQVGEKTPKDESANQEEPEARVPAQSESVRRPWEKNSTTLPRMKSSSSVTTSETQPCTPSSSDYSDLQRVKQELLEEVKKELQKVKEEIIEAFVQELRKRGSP
inactive: [1] 0.001 | [2] -0.028 | [3] 0.017 | [4] -0.006 | [5] -0.035 | [6] -0.003 | [7] -0.02 | [8] -0.006 | [9] 0.035 | [10] 0.014 | [11] -0.002 | [12] 0.002 | [13] -0.003 | [14] -0.018 | [15] -0.009 | [16] -0.007 | [17] 0.038 | [18] 0.014 | [19] -0.014 | [20] 0.01

UNC13D (UniProt Q70J99)
Chain of UniProt Q70J99 (Q70J99 whole entry, looked up): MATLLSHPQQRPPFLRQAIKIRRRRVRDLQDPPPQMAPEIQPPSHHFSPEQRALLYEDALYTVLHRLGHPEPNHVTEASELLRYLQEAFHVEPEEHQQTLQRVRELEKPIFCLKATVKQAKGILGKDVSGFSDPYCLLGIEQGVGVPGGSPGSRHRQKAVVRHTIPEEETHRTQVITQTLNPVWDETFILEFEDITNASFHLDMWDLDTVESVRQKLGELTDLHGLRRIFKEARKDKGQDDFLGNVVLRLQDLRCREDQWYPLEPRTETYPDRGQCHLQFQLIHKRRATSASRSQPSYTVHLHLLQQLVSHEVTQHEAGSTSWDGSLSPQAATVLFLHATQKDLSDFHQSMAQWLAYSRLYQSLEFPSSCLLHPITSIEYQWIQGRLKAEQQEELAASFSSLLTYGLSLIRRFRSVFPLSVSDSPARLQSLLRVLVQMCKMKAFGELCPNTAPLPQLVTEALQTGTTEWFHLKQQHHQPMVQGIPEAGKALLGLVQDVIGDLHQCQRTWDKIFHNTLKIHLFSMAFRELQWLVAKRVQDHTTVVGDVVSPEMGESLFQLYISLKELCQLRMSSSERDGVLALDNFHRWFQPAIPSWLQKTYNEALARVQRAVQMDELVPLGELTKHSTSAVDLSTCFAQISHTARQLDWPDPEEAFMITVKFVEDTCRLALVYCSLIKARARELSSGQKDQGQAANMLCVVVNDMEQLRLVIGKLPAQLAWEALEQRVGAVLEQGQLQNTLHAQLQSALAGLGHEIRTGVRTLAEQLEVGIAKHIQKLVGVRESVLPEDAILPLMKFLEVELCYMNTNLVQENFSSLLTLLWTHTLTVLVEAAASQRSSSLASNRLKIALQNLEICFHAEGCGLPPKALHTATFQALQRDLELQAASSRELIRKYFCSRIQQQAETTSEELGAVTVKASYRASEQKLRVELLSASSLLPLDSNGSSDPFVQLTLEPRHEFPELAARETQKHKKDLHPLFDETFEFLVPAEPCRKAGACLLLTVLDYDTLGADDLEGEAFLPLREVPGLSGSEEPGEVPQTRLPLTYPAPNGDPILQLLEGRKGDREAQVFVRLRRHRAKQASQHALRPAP
inactive: [1] 0.019 | [2] 0.023 | [3] -0.049 | [4] 0.02 | [5] 0.025 | [6] -0.007 | [7] -0.009 | [8] 0.005 | [9] 0.013 | [10] 0.022 | [11] -0.043 | [12] -0.005 | [13] 0.031 | [14] -0.014 | [15] 0.018 | [16] 0.016 | [17] 0.015 | [18] 0.012 | [19] 0.025 | [20] -0.015

VPS37B (UniProt Q9H9H4)
inactive: [1] -0.046 | [2] 0.078 | [3] 0.059 | [4] 0.002 | [5] -0.011 | [6] 0.031 | [7] 0 | [8] 0.043 | [9] 0.098 | [10] -0.012 | [11] 0.024 | [12] 0.014 | [13] -0.055 | [14] 0.009 | [15] -0.028 | [16] 0 | [17] -0.008 | [18] 0.019 | [19] 0.012 | [20] 0.028

ZNF609 (UniProt O15014)
inactive: [1] -0.035 | [2] -0.013 | [3] 0.028 | [4] -0.029 | [5] -0.053 | [6] -0.023 | [7] -0.109 | [8] -0.008 | [9] 0.026 | [10] -0.005 | [11] 0.005 | [12] -0.025 | [13] 0.01 | [14] -0.034 | [15] -0.001 | [16] 0.01 | [17] -0.045 | [18] -0.082 | [19] 0.013 | [20] -0.058

UQCC2 (UniProt Q9BRT2)
Chain of UniProt Q9BRT2 (Q9BRT2 whole entry, looked up): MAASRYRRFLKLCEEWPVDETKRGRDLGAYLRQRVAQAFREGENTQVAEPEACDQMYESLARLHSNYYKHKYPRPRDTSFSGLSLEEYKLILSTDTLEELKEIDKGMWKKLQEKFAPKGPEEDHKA
inactive: [1] 0.037 | [2] 0.044 | [3] -0.039 | [4] 0.06 | [5] 0.001 | [6] -0.007 | [7] 0 | [8] -0.05 | [9] -0.023 | [10] 0.016 | [11] 0.054 | [12] 0 | [13] 0.006 | [14] 0.01 | [15] 0.018 | [16] -0.022 | [17] 0.016 | [18] 0.007 | [19] -0.016 | [20] -0.012

WRN (UniProt Q14191)
inactive: [1] -0.003 | [2] -0.048 | [3] 0.005 | [4] 0.006 | [5] 0.057 | [6] 0.011 | [7] -0.077 | [8] 0.02 | [9] -0.012 | [10] -0.013 | [11] 0.02 | [12] -0.008 | [13] 0.021 | [14] -0.055 | [15] -0.016 | [16] 0.023 | [17] 0.019 | [18] -0.016 | [19] 0.016 | [20] -0.048

WDR3 (UniProt Q9UNX4)
inactive: [1] -0.036 | [2] -0.013 | [3] -0.044 | [4] -0.012 | [5] 0.027 | [6] -0.015 | [7] 0.026 | [8] 0.007 | [9] -0.04 | [10] -0.02 | [11] 0 | [12] 0.014 | [13] 0.021 | [14] 0.025 | [15] -0.033 | [16] 0.015 | [17] -0.032 | [18] -0.021 | [19] -0.001 | [20] 0.03

VCPIP1 (UniProt Q96JH7)
Chain of UniProt Q96JH7 (Q96JH7 whole entry, looked up): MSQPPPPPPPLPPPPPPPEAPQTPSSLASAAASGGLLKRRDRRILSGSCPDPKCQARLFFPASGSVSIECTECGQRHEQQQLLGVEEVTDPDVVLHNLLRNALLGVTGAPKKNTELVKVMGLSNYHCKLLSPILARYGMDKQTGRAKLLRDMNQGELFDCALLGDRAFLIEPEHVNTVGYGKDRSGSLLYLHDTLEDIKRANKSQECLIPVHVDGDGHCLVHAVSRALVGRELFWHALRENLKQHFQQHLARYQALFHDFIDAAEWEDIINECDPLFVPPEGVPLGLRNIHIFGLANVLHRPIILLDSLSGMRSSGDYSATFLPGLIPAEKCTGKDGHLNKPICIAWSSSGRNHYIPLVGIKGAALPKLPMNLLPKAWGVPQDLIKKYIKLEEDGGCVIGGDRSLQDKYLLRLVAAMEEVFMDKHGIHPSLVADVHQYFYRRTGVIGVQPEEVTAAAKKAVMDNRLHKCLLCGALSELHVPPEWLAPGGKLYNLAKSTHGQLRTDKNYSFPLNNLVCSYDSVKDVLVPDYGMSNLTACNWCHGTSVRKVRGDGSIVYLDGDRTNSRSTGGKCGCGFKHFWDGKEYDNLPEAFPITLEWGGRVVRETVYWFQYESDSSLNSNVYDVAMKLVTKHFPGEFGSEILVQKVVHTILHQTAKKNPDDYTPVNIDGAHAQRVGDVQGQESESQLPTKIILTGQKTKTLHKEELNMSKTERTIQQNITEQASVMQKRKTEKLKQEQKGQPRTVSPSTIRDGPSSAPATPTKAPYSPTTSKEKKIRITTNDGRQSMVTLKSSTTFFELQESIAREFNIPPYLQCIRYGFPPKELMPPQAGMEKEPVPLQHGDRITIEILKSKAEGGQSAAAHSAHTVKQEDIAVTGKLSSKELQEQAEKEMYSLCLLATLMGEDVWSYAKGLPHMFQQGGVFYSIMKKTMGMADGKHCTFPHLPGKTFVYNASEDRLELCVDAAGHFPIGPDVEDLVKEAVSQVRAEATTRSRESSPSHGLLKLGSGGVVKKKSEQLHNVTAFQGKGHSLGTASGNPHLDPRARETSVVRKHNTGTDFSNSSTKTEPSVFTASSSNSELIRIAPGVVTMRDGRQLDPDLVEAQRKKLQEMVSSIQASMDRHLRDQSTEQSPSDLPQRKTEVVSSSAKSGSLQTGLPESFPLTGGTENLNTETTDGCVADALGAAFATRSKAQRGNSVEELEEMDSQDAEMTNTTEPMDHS
inactive: [1] -0.054 | [2] -0.04 | [3] -0.002 | [4] 0.053 | [5] -0.037 | [6] 0.041 | [7] 0.006 | [8] 0 | [9] 0.038 | [10] -0.035 | [11] 0.002 | [12] 0.01 | [13] 0.009 | [14] 0.011 | [15] -0.029 | [16] -0.021 | [17] -0.05 | [18] -0.007 | [19] 0.048 | [20] -0.017

VPS11 (UniProt Q9H270)
inactive: [1] 0.049 | [2] -0.037 | [3] 0.014 | [4] 0.034 | [5] 0.014 | [6] 0.011 | [7] -0.053 | [8] 0.003 | [9] -0.002 | [10] -0.031 | [11] -0.002 | [12] 0.025 | [13] 0.033 | [14] -0.025 | [15] 0.001 | [16] 0.003 | [17] 0.031 | [18] 0.026 | [19] -0.03 | [20] -0.002

YDJC (UniProt A8MPS7)
Chain of UniProt A8MPS7 (A8MPS7 whole entry, looked up): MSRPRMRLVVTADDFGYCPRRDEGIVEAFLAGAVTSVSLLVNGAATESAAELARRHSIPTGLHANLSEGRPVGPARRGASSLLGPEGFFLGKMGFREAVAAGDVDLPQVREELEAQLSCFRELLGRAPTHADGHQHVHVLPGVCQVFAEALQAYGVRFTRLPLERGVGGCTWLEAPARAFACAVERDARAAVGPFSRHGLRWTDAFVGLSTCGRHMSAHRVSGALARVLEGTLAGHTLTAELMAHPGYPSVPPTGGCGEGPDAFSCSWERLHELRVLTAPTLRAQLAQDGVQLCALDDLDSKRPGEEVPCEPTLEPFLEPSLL
inactive: [1] -0.083 | [2] 0.036 | [3] -0.011 | [4] -0.012 | [5] -0.01 | [6] 0.029 | [7] -0.065 | [8] -0.034 | [9] 0.029 | [10] -0.023 | [11] 0.024 | [12] 0.023 | [13] -0.015 | [14] -0.064 | [15] -0.028 | [16] 0.052 | [17] -0.034 | [18] 0.011 | [19] 0.022 | [20] 0.021

UXT isoform 2 (UniProt Q9UBK9)
inactive: [1] 0.012 | [2] -0.036 | [3] 0.033 | [4] 0.021 | [5] -0.054 | [6] 0.035 | [7] 0.012 | [8] -0.033 | [9] 0.186 | [10] 0.007 | [11] -0.078 | [12] -0.018 | [13] -0.063 | [14] -0.075 | [15] 0.006 | [16] -0.035 | [17] -0.091 | [18] 0 | [19] -0.015 | [20] -0.032

WRNIP1 (UniProt Q96S55)
inactive: [1] 0.019 | [2] -0.128 | [3] -0.014 | [4] -0.024 | [5] -0.005 | [6] 0.003 | [7] -0.064 | [8] 0.028 | [9] 0.023 | [10] -0.05 | [11] 0.025 | [12] 0.026 | [13] 0.051 | [14] 0.026 | [15] 0.001 | [16] 0.045 | [17] 0.013 | [18] -0.023 | [19] -0.003 | [20] -0.023
